Laboratory results from PubChem BioAssay (NCATS).
Results filed as inconclusive are left out. A call without a number means that no potency is given here. Active and inactive are the calls of the source. Calls come from the whole dose curve; as a rule, active = well fitted curve in the direction sought with a large enough effect; inconclusive = small, poorly fitted or top-dose-only effect, or another doubt; inactive = no such curve, though single readings can be large; an effect the other way counts as inactive or inconclusive.

What was measured:
[1] = Primary qHTS for inhibitors of nuclear receptor binding SET domain protein 2 (NSD2) in an isogenic RCH-ACV NSD2 p.E1099K mutant (9B) (AID 1645876); settings: RCH-ACV NSD2 E1099K (9B) viability, CellTiter-Glo, 72 h; series mostly up to 44.9 µM
[2] = Primary qHTS for inhibitors of nuclear receptor binding SET domain protein 2 (NSD2) in an RCH-ACV wild type WT cells (2C) (AID 1645877); settings: RCH-ACV (leukaemia line) NSD2 WT (2C) viability, CellTiter-Glo, 72 h; series mostly up to 44.9 µM
Note: nearly all actives have a fitted effect of over 70% in size.
Potency is the fitted concentration of half-maximal effect.

| Structure (SMILES) | Potency [1] | Potency [2] |
| --- | --- | --- |
| Nc1c(Cl)c(Cl)c(Cl)c(Cl)c1Cl | inactive | inactive |
| COc1nn(CSP(=S)(OC)OC)c(=O)s1 | 9.69 µM (active) | 13.7 µM (active) |
| COC[C@H]1OC(=O)c2coc3c2[C@@]1(C)C1=C(C3=O)[C@@H]2CC[C@H](O)[C@@]2(C)C[C@@H]1OC(C)=O | 0.58 µM (active) | 0.58 µM (active) |
| C=CCC1=C(C)C(OC(=O)C2C(C=C(C)C)C2(C)C)CC1=O (stereo unspecified) | 24.3 µM (active) | 34.4 µM (active) |
| COC(C)(C)CCCC(C)C/C=C/C(C)=C/C(=O)OC(C)C (stereo unspecified) | inactive | inactive |
| Oc1ccc2c3c1O[C@H]1[C@@H](O)C=C[C@H]4[C@@H](C2)NCC[C@@]341 | 28.1 µM (active) | 39.7 µM (active) |
| CS(=O)(=O)c1ccc(C(=O)C2C(=O)CCCC2=O)c([N+](=O)[O-])c1 | inactive | inactive |
| O=[N+]([O-])c1cc([N+](=O)[O-])c2ccccc2c1 | inactive | inactive |
